# In PMC11062922 (Nature Chemical Biology, 2023):
# Where two headings read alike, the source gives them in different places.
# Key:
# Set-up in all cases: species or system human, MV4-11 + K-562 + COLO205 + SK-N-BE2 + OVCAR-8
# ATM = conditions: read-out: apparent Kd, n = 1
# EPHA2 = conditions: read-out: apparent Kd, n = 1
# HCK = conditions: read-out: apparent Kd, n = 1
# PRKAA2 = conditions: read-out: apparent Kd, n = 1
# PRKX = conditions: read-out: apparent Kd, n = 1
# RIOK2 = conditions: read-out: apparent Kd, n = 1
# ROCK2 = conditions: read-out: apparent Kd, n = 1
# SRC = conditions: read-out: apparent Kd, n = 1
# YES1 = conditions: read-out: apparent Kd, n = 1
# CSNK1E = conditions: read-out: apparent Kd; compound concentrations:100 nM and 1000 nM (sheet 'Samples'); n = 1
# PHKG2 = conditions: read-out: apparent Kd, n = 1
# ADCK1 = conditions: read-out: apparent Kd, n = 1
# MARK2 = conditions: read-out: apparent Kd, n = 1
# BUB1 = conditions: read-out: apparent Kd, n = 1
# CDK17 = conditions: read-out: apparent Kd, n = 1
# STK16 = conditions: read-out: apparent Kd, n = 1
# TNIK = conditions: read-out: apparent Kd, n = 1
# CSNK1A1 = conditions: read-out: apparent Kd; compound concentrations:100 nM and 1000 nM (sheet 'Samples'); n = 1
# STK3 = conditions: read-out: apparent Kd; compound concentrations: 100 nM and 1000 nM (sheet 'Samples'), CATDS: 2.2839730138462501E-2; n = 1
# MAPK8 = conditions: read-out: apparent Kd; compound concentrations:100 nM and 1000 nM (sheet 'Samples'); n = 1
# [1] = compound concentrations:100 nM and 1000 nM (sheet 'Samples')
smiles,measurement,setting,value
NCCNS(=O)(=O)c1ccc(-c2ccnc3[nH]ccc23)cc1 [GSK977617A],potency estimated from few doses,ATM; [1],295 nM
same,potency estimated from few doses,EPHA2; [1],441 nM
same,potency estimated from few doses,HCK; [1],765 nM
same,potency estimated from few doses,PRKAA2; [1],721 nM
same,potency estimated from few doses,PRKX; [1],487 nM
same,potency estimated from few doses,RIOK2; [1],1170 nM
same,potency estimated from few doses,ROCK2; [1],97.3 nM
same,potency estimated from few doses,SRC; [1],589 nM
same,potency estimated from few doses,YES1; [1],518 nM
Cc1ccc2c(-c3ccncc3)c(-c3ccc(F)cc3)nn2c1.Cl [GW461484A],potency estimated from few doses,ATM; [1],262 nM
same,potency estimated from few doses,CSNK1E,673 nM
same,potency estimated from few doses,EPHA2; [1],754 nM
same,potency estimated from few doses,HCK; [1],755 nM
same,potency estimated from few doses,PHKG2; [1],1600 nM
same,potency estimated from few doses,PRKAA2; [1],1840 nM
same,potency estimated from few doses,SRC; [1],593 nM
same,potency estimated from few doses,YES1; [1],556 nM
Cc1cccc(-c2nc(Nc3ccncc3)c3sccc3n2)n1 [GW869641X],potency estimated from few doses,CSNK1E,418 nM
CN(c1ccc(NC(=O)N2CCN(CCCN3CCOCC3)CC2)cc1)c1ccnc(Nc2ccc(CS(C)(=O)=O)cc2)n1.Cl [GW830899A],potency estimated from few doses,"ADCK1; compound concentrations: 100 nM and 1000 nM (sheet 'Samples'), CATDS: 2.5462418576412099E-2",867 nM
same,potency estimated from few doses,"MARK2; compound concentrations: 100 nM and 1000 nM (sheet 'Samples'), CATDS: 1.9891178500976402E-2",1550 nM
CCn1c(-c2nonc2N)nc2c(C#CCN)ncc(OCCCN)c21.O=C(O)C(F)(F)F [GSK561866B],potency estimated from few doses,"ROCK2; compound concentrations: 100 nM and 1000 nM (sheet 'Samples'), CATDS: 8.7160231406383598E-2",858 nM
COc1ccc(Nc2ncc(C#N)c(Nc3ccccc3C(N)=O)n2)cc1N1CCN(C)CC1.Cl [GSK1558669A],potency estimated from few doses,"BUB1; compound concentrations: 100 nM and 1000 nM (sheet 'Samples'), CATDS: 6.2718506729186104E-3",1300 nM
same,potency estimated from few doses,"CDK17; compound concentrations: 100 nM and 1000 nM (sheet 'Samples'), CATDS: 6.8555901877920197E-3",789 nM
same,potency estimated from few doses,"HCK; compound concentrations: 100 nM and 1000 nM (sheet 'Samples'), CATDS: 7.9271656911812094E-3",417 nM
same,potency estimated from few doses,"MARK2; compound concentrations: 100 nM and 1000 nM (sheet 'Samples'), CATDS: 8.7535455285316904E-3",289 nM
same,potency estimated from few doses,"PRKAA2; compound concentrations: 100 nM and 1000 nM (sheet 'Samples'), CATDS: 3.3781833346765697E-2",15.3 nM
same,potency estimated from few doses,"RIOK2; compound concentrations: 100 nM and 1000 nM (sheet 'Samples'), CATDS: 6.5501119131463198E-3",1000 nM
same,potency estimated from few doses,"STK16; compound concentrations: 100 nM and 1000 nM (sheet 'Samples'), CATDS: 6.09253969178725E-3",1570 nM
same,potency estimated from few doses,"TNIK; compound concentrations: 100 nM and 1000 nM (sheet 'Samples'), CATDS: 6.3415403729181101E-3",1210 nM
same,potency estimated from few doses,"YES1; compound concentrations: 100 nM and 1000 nM (sheet 'Samples'), CATDS: 8.5191429755921595E-3",318 nM
CC(C)N1CCC(n2cnc(-c3ccc(F)cc3)c2-c2ccnc(N)n2)CC1 [SB-223132],potency estimated from few doses,BUB1; [1],1670 nM
same,potency estimated from few doses,CSNK1A1,158 nM
same,potency estimated from few doses,CSNK1E,77.8 nM
same,potency estimated from few doses,EPHA2; [1],735 nM
same,potency estimated from few doses,HCK; [1],969 nM
same,potency estimated from few doses,MARK2; [1],1570 nM
same,potency estimated from few doses,PRKAA2; [1],1290 nM
same,potency estimated from few doses,SRC; [1],964 nM
same,potency estimated from few doses,YES1; [1],758 nM
O=C1NC(=O)C(N2CCc3ccccc32)=C1c1ccccc1Cl [SB-373598],potency estimated from few doses,ATM; [1],39.1 nM
same,potency estimated from few doses,BUB1; [1],1690 nM
same,potency estimated from few doses,EPHA2; [1],87.4 nM
same,potency estimated from few doses,HCK; [1],312 nM
same,potency estimated from few doses,MARK2; [1],1350 nM
same,potency estimated from few doses,PHKG2; [1],872 nM
same,potency estimated from few doses,PRKAA2; [1],694 nM
same,potency estimated from few doses,PRKX; [1],367 nM
same,potency estimated from few doses,SRC; [1],134 nM
same,potency estimated from few doses,YES1; [1],128 nM
Clc1cc(Cl)cc(Nc2ccnc(Nc3cc(Cl)cc(Cl)c3)n2)c1 [GSK175726A],potency estimated from few doses,"ATM; compound concentrations: 100 nM and 1000 nM (sheet 'Samples'), CATDS: 2.7134606068091E-2",77.5 nM
same,potency estimated from few doses,"EPHA2; compound concentrations: 100 nM and 1000 nM (sheet 'Samples'), CATDS: 3.0586231323348499E-2",64 nM
same,potency estimated from few doses,"HCK; compound concentrations: 100 nM and 1000 nM (sheet 'Samples'), CATDS: 1.3478571983596799E-2",316 nM
same,potency estimated from few doses,"PHKG2; compound concentrations: 100 nM and 1000 nM (sheet 'Samples'), CATDS: 8.5028793142563602E-3",1680 nM
same,potency estimated from few doses,"PRKAA2; compound concentrations: 100 nM and 1000 nM (sheet 'Samples'), CATDS: 1.07442997812795E-2",618 nM
same,potency estimated from few doses,"PRKX; compound concentrations: 100 nM and 1000 nM (sheet 'Samples'), CATDS: 1.0278626389666701E-2",722 nM
same,potency estimated from few doses,"SRC; compound concentrations: 100 nM and 1000 nM (sheet 'Samples'), CATDS: 2.4757216834404398E-2",90.3 nM
same,potency estimated from few doses,"YES1; compound concentrations: 100 nM and 1000 nM (sheet 'Samples'), CATDS: 2.3154900781863899E-2",101 nM
CCn1c(-c2nonc2N)nc2c(C#CC(C)(C)O)nc(CN3CCCC3)cc21 [GSK1000163A],potency estimated from few doses,"PRKX; compound concentrations: 100 nM and 1000 nM (sheet 'Samples'), CATDS: 0.25481287922850399",759 nM
Cl.Nc1c(C(=O)c2cccc(C#CCN3CCCCC3)c2)cnn1-c1ccc(F)cc1 [RO1154461-001],potency estimated from few doses,"ATM; compound concentrations: 100 nM and 1000 nM (sheet 'Samples'), CATDS: 2.8189903331148802E-2",161 nM
same,potency estimated from few doses,"BUB1; compound concentrations: 100 nM and 1000 nM (sheet 'Samples'), CATDS: 1.00986377445768E-2",1860 nM
same,potency estimated from few doses,"EPHA2; compound concentrations: 100 nM and 1000 nM (sheet 'Samples'), CATDS: 1.6105152878217399E-2",472 nM
same,potency estimated from few doses,"HCK; compound concentrations: 100 nM and 1000 nM (sheet 'Samples'), CATDS: 1.18075673820272E-2",1060 nM
same,potency estimated from few doses,"PRKAA2; compound concentrations: 100 nM and 1000 nM (sheet 'Samples'), CATDS: 1.20335296051875E-2",1000 nM
same,potency estimated from few doses,"SRC; compound concentrations: 100 nM and 1000 nM (sheet 'Samples'), CATDS: 1.30987485498882E-2",787 nM
same,potency estimated from few doses,"YES1; compound concentrations: 100 nM and 1000 nM (sheet 'Samples'), CATDS: 1.4471532311659799E-2",608 nM
Cc1cc(-c2ccnc(Nc3cccc(C#N)c3)n2)cc(C)c1O [GSK1440913A],potency estimated from few doses,"ADCK1; compound concentrations: 100 nM and 1000 nM (sheet 'Samples'), CATDS: 7.9755280277017199E-2",1350 nM
Nc1nc(Nc2ccccc2)cc(-c2ccc3c(N)n[nH]c3c2)n1 [GSK2225749A],potency estimated from few doses,BUB1; [1],1900 nM
CNCC#Cc1c(F)ccc2c1/C(=C/c1[nH]ccc1OC)C(=O)N2.Cl [RO0281601-001],potency estimated from few doses,"CDK17; compound concentrations: 100 nM and 1000 nM (sheet 'Samples'), CATDS: 2.8122134627670499E-2",838 nM
same,potency estimated from few doses,"STK16; compound concentrations: 100 nM and 1000 nM (sheet 'Samples'), CATDS: 2.5135483463970699E-2",1180 nM
same,potency estimated from few doses,STK3,1650 nM
same,potency estimated from few doses,"TNIK; compound concentrations: 100 nM and 1000 nM (sheet 'Samples'), CATDS: 2.1303462940689799E-2",2180 nM
CN(C)CC(O)COc1ccc(Nc2nccc(-c3cnn4nc(N5CCOCC5)ccc34)n2)cc1 (stereo not drawn) [GW767488X],potency estimated from few doses,ADCK1; [1],587 nM
same,potency estimated from few doses,CDK17; [1],200 nM
same,potency estimated from few doses,CSNK1A1,1250 nM
same,potency estimated from few doses,MAPK8,127 nM
same,potency estimated from few doses,PHKG2; [1],2250 nM
same,potency estimated from few doses,RIOK2; [1],206 nM
same,potency estimated from few doses,ROCK2; [1],1440 nM
same,potency estimated from few doses,STK16; [1],69.2 nM
CNCc1ccc(-c2cc(-c3nc(-c4ccc(S(=O)(=O)C(C)C)cc4)cnc3N)on2)cc1 [VE-822],potency estimated from few doses,ATM; [1],13.5 nM
same,potency estimated from few doses,TNIK; [1],1650 nM
CCn1c(-c2nonc2N)nc2c(C#CC(C)(C)O)nc(O[C@@H](CN)c3ccccc3)cc21.O=C(O)C(F)(F)F [GSK1007102B],potency estimated from few doses,ADCK1; [1],788 nM
same,potency estimated from few doses,MARK2; [1],173 nM
same,potency estimated from few doses,ROCK2; [1],1670 nM
